Data as given in PubChem BioAssay (NCI).
Where “and” joins values, the source holds several entries; their conditions need not be identical. Equal values may be shown once. About 83,000 compounds went through this panel and 20% of them were active in at least one assay; those are over-represented in the sample as a whole.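 Values shown are percent growth following 48 h exposure of cells in 96-well plates to a single concentration of compound; below 10 was considered active.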 Calls of active or inactive are those of the source.

Experiments:
Assay in all cases: NCI-60 one-dose screen, 48 h (100 = growth as untreated, 0 = no growth, -100 = all killed)
[1] = system: OVCAR-3 ovarian
[2] = system: HS 578T breast
[3] = system: NCI/ADR-RES ovarian
[4] = system: SK-MEL-2 melanoma
[5] = system: EKVX NSCLC
[6] = system: SN12C renal
[7] = system: UO-31 renal
[8] = system: TK-10 renal; settings: 10 µM unless noted
[9] = system: ACHN renal
[10] = system: CAKI-1 renal
[11] = system: A498 renal; settings: 10 µM unless noted
[12] = system: CCRF-CEM leukemia
[13] = system: MOLT-4 leukemia
[14] = system: SR leukemia
[15] = system: RPMI-8226 leukemia; settings: 10 µM unless noted
[16] = system: OVCAR-8 ovarian
[17] = system: OVCAR-5 ovarian
[18] = system: OVCAR-4 ovarian
[19] = system: SK-OV-3 ovarian
[20] = system: IGROV1 ovarian

Measured: growth

CCCCCCCCCCCCCCCc1ccc(Cl)c(O)c1Cl (tested in a mixture with another compound)
inactive: [1]; 10 µM 112% | [2]; 0.25 µM 63.9% | [2]; 10 µM 105% | [3]; 0.25 µM 94.8% | [3]; 10 µM 96.5%

Cc1ccc(S(=O)(=O)Nc2nc3ccccc3nc2Nc2ccc3nsnc3c2)cc1
active: [4]; 10 µM unless noted 7.36%
inactive: [5]; 10 µM unless noted 46.5% and 49.7% | [6]; 10 µM unless noted 50.9% and 34.8% | [7]; 10 µM unless noted 43.6% and 22.3% | [8] 35.4% and 53.3% | [9]; 10 µM unless noted 54.5% and 61% | [10]; 10 µM unless noted 59.2% and 31.3% | [11] 56.7% and 11.7% | [12]; 10 µM unless noted 44.2% | [13]; 10 µM unless noted 35.3% and 45.3% | [14]; 10 µM unless noted 71.2% and 76.1% | [15] 27.5% | [16]; 10 µM unless noted 43.4% and 63.3% | [17]; 10 µM unless noted 92.1% and 87.2% | [18]; 10 µM unless noted 38.9% and 30.7% | [19]; 10 µM unless noted 30.1% and 69.2% | [20]; 10 µM unless noted 66.3% and 41.9% | [1]; 10 µM unless noted 47.8% and 35.2% | [2]; 10 µM unless noted 11.4% | [3]; 10 µM unless noted 62.8% and 43.2%

O=Nc1ccc(O)cc1
inactive: [4]; 10 µM unless noted 96.7% and 109% | [5]; 10 µM unless noted 91.6% and 105% | [6]; 10 µM unless noted 96.1% and 97.3% | [7]; 10 µM unless noted 90.7% and 62.9% | [8] 107% and 105% | [9]; 10 µM unless noted 81.3% and 75% | [10]; 10 µM unless noted 97.9% | [11] 122% and 130% | [12]; 10 µM unless noted 75.4% and 56.1% | [13]; 10 µM unless noted 82.5% and 89.2% | [14]; 10 µM unless noted 79.4% and 74.3% | [15] 97.6% and 103% | [16]; 10 µM unless noted 106% and 92.4% | [17]; 10 µM unless noted 105% and 98.9% | [18]; 10 µM unless noted 108% and 106% | [19]; 10 µM unless noted 108% and 107% | [20]; 10 µM unless noted 91.7% and 82% | [1]; 10 µM unless noted 89.2% and 97.7% | [2]; 10 µM unless noted 104% and 96.6% | [3]; 10 µM unless noted 89.3% and 84.6%

CN1CCN(Cc2occc(=O)c2O)CCN(C)CCN(Cc2occc(=O)c2O)CC1
inactive: [4]; 10 µM unless noted 105% and 64.9% | [5]; 10 µM unless noted 104% and 62.8% | [6]; 10 µM unless noted 87.9% and 82.7% | [7]; 10 µM unless noted 92.2% and 66.6% | [8] 100% and 65.2% | [9]; 10 µM unless noted 106% and 94% | [10]; 10 µM unless noted 99.7% and 42.1% | [11] 95.8% and 13% | [12]; 10 µM unless noted 91.5% and 49% | [13]; 10 µM unless noted 97.2% and 47.9% | [14]; 10 µM unless noted 79.5% and 31.1% | [15] 97.2% and 29.5% | [16]; 10 µM unless noted 98.8% and 64.2% | [17]; 10 µM unless noted 104% and 72.1% | [18]; 10 µM unless noted 102% and 77% | [19]; 10 µM unless noted 91% and 49.5% | [20]; 10 µM unless noted 96.3% and 54% | [1]; 10 µM unless noted 117% and 28.6% | [2]; 10 µM unless noted 90.4% and 84.2% | [3]; 10 µM unless noted 105% and 78.7%

CC(C)(C)c1cc(NC(=O)Cc2ccc(-c3cnc4cc(-c5cnn(CCN6CCOCC6)c5)ccc4n3)cc2)no1
inactive: [4]; 30 µM 29.7% | [5]; 10 µM 26.9% | [5]; 30 µM 19.1% | [12]; 10 µM 15.5% | [12]; 30 µM 10.4% | [13]; 10 µM 13.8% | [13]; 30 µM 10.8% | [15] 22.5% | [16]; 10 µM 18.6% | [16]; 30 µM 26.1% | [17]; 10 µM 24.2% | [17]; 30 µM 20.1% | [18]; 10 µM 10.1% | [18]; 30 µM 22.9% | [1]; 10 µM 28.4% | [1]; 30 µM 22% | [3]; 10 µM 12.8% | [3]; 30 µM 16.9%
active: [4]; 10 µM -8.73% | [6]; 10 µM 7.01% | [6]; 30 µM 6.88% | [7]; 10 µM 1.27% | [7]; 30 µM 3.63% | [9]; 10 µM 5.88% | [9]; 30 µM 8.72% | [10]; 10 µM 1.21% | [10]; 30 µM 3.67% | [14]; 10 µM 9.16% | [14]; 30 µM 8.04% | [19]; 10 µM -14.1% | [19]; 30 µM 9.27% | [20]; 10 µM -7.95% | [20]; 30 µM -9.55% | [2]; 10 µM -5.25% | [2]; 30 µM 3.43%
